Source: PMC4081100, “A DNA-binding-site landscape and regulatory network analysis for NAC transcription factors in Arabidopsis thaliana”

Columns and labels:
Experiment in all cases: universal protein binding microarray (PBM); transcription factors of Arabidopsis thaliana; high values mean tight binding
GST-ANAC055(1-171) = biological target: T1, GST-ANAC055(1-171) (Arabidopsis thaliana, UniProt Q9LDY8 1-171); conditions: protein: recombinant; tags: GST; chain copies: 2; dsDNA, one strand shown
T1 sequence: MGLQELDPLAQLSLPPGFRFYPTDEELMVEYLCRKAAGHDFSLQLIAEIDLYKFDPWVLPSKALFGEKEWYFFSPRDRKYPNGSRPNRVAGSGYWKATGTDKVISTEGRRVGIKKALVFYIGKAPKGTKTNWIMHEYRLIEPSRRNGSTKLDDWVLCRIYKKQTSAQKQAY
In short: (§1)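 For zinc-finger proteins, zinc acetate was added while GST-tagged NAC-domain, full-length or DNA-binding-domain proteins were induced in cells. Purification used glutathione–Sepharose 4B, and quantification used A280 or anti-GST western blot. Custom all-10-mer Agilent 4 × 180K arrays, made double-stranded by primer extension, each received a protein at 200 to 500 nM final in duplicate. Scoring covered gapped and ungapped 8-mers, with binding given as the normalised enrichment score (E-score).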

GST-ATAF1 NAC domain = biological target: T2, GST-ATAF1 NAC domain (Arabidopsis thaliana, UniProt Q39013 7-158); conditions: protein: recombinant; tags: GST; chain copies: 2; dsDNA, one strand shown
T2 sequence: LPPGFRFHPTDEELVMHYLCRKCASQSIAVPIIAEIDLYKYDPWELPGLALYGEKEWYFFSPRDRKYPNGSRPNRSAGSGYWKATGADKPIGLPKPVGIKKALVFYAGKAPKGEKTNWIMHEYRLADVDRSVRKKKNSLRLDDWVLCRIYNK
In short: as §1

[1] = biological target: T3, GST-ANAC092(1-285) full length (Arabidopsis thaliana, UniProt Q9FKA0 1-285); conditions: protein: recombinant; tags: GST; chain copies: 2; dsDNA, one strand shown
T3 sequence: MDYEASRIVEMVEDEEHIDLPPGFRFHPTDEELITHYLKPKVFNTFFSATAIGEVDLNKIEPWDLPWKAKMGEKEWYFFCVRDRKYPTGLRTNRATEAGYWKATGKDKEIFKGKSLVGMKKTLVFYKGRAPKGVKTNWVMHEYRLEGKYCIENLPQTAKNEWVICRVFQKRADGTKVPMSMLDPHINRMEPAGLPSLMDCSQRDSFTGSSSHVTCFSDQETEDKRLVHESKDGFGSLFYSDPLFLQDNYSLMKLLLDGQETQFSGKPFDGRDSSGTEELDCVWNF
In short: as §1

GST-NST2(1-184) = biological target: T4, GST-NST2(1-184) (Arabidopsis thaliana, UniProt Q9M274 1-184); conditions: protein: recombinant; tags: GST; chain copies: 2; dsDNA, one strand shown
T4 sequence: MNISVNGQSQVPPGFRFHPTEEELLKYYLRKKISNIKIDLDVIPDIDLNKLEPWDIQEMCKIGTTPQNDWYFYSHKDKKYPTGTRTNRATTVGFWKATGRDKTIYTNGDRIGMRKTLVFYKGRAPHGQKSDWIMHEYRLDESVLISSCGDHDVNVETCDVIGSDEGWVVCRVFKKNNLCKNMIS
In short: as §1

GST-VND3 NAC domain = biological target: T5, GST-VND3 NAC domain (Arabidopsis thaliana, UniProt Q9FH59 12-162); conditions: protein: recombinant; tags: GST; chain copies: 2; dsDNA, one strand shown
T5 sequence: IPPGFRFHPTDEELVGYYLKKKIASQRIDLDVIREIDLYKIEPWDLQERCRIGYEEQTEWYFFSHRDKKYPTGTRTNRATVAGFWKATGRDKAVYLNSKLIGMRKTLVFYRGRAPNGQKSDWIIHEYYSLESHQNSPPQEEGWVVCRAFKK
In short: as §1

GST-VND7 NAC domain = biological target: T6, GST-VND7 NAC domain (Arabidopsis thaliana, UniProt Q9C8W9 9-158); conditions: protein: recombinant; tags: GST; chain copies: 2; dsDNA, one strand shown
T6 sequence: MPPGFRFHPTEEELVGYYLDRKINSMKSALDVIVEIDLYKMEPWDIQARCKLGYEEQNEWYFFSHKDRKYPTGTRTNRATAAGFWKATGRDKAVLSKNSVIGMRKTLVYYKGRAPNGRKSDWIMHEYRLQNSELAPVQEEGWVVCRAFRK
In short: as §1

GST-WRKY1(266-371) = GST-WRKY1(266-371) (Arabidopsis thaliana, UniProt Q9SI37 266-371); conditions: protein: recombinant; tags: GST; dsDNA, one strand shown
GST-WRKY1(266-371), sequence (Q9SI37 266-371): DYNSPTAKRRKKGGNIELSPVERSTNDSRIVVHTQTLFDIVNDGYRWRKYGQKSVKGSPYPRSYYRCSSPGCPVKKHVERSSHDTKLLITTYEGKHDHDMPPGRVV
In short: as §1

GST-ANAC092(1-176) = biological target: T7, GST-ANAC092(1-176) (Arabidopsis thaliana, UniProt Q9FKA0 1-176); conditions: protein: recombinant; tags: GST; chain copies: 2; dsDNA, one strand shown
T7 sequence: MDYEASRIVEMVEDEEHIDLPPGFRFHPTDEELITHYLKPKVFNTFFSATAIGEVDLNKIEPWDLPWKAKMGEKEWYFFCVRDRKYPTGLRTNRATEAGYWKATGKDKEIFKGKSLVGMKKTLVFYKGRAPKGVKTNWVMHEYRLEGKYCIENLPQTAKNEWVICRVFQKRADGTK
In short: as §1

GST-NTL6(1-168) = GST-NTL6(1-168) (Arabidopsis thaliana, UniProt Q9SCK6 1-168); conditions: protein: recombinant; tags: GST; chain copies: 2; dsDNA, one strand shown
GST-NTL6(1-168), sequence (Q9SCK6 1-168): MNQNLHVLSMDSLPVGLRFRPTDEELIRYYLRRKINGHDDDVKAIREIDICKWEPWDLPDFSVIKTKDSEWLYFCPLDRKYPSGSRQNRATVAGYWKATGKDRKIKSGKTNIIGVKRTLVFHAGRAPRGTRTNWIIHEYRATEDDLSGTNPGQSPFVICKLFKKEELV
In short: as §1

GST-NAP(1-166) = biological target: T8, GST-NAP(1-166) (Arabidopsis thaliana, UniProt O49255 1-166); conditions: protein: recombinant; tags: GST; chain copies: 2; dsDNA, one strand shown
T8 sequence: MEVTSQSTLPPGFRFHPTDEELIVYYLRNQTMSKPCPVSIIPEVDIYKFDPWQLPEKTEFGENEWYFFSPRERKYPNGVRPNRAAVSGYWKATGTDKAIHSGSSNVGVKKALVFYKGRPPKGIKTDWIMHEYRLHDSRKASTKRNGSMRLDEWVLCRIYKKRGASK
In short: as §1

GST-ANAC019 NAC domain = biological target: T9, GST-ANAC019 NAC domain (Arabidopsis thaliana, UniProt Q9C932 14-162); conditions: protein: recombinant; tags: GST; chain copies: 2; dsDNA, one strand shown
T9 sequence: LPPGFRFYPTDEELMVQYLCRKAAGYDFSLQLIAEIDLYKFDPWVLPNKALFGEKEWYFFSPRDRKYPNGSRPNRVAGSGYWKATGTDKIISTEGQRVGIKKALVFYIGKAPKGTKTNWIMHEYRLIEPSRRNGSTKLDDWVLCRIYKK
In short: as §1

GST-NTL8 NAC domain = biological target: T10, GST-NTL8 NAC domain (Arabidopsis thaliana, UniProt Q9XIN7 14-156); conditions: protein: recombinant; tags: GST; chain copies: 2; dsDNA, one strand shown
T10 sequence: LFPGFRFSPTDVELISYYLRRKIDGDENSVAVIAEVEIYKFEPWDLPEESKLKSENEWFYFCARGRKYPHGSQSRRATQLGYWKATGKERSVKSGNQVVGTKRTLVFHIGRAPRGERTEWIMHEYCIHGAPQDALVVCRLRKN
In short: as §1

Sequence	binding signal (GST-ANAC055(1-171)) [E-score]	binding signal (GST-ATAF1 NAC domain) [E-score]	binding signal [1] [E-score]	binding signal (GST-NST2(1-184)) [E-score]	binding signal (GST-VND3 NAC domain) [E-score]	binding signal (GST-VND7 NAC domain) [E-score]	binding signal (GST-WRKY1(266-371)) [E-score]	binding signal (GST-ANAC092(1-176)) [E-score]	binding signal (GST-NTL6(1-168)) [E-score]	binding signal (GST-NAP(1-166)) [E-score]	binding signal (GST-ANAC019 NAC domain) [E-score]	binding signal (GST-NTL8 NAC domain) [E-score]
AATAGTCA	0.0507	0.061	0.113	0.0657	0.178	0.143	0.413	–	–	–	–	–
CAAGACCA	0.092	0.0751	–	0.0893	0.0681	–	0.408	0.106	0.0845	–	–	–
CTATTGAC	0.0817	0.0721	–	–	0.06	–	0.451	–	0.075	0.0658	–	–
AAAGTCGT	0.271	0.258	–	0.13	0.145	0.176	0.429	–	–	0.132	0.29	–
ATTGACTA	0.18	0.259	0.153	0.182	0.228	–	0.466	0.0863	–	0.0723	–	–
CTTGACTC	–	0.0754	–	–	0.0677	–	0.466	0.0601	–	–	–	–
ATATTGAC	–	0.167	–	–	0.169	0.0695	0.453	–	–	0.178	–	–
ATAGTCAA	0.122	0.263	0.12	0.146	0.211	0.12	0.473	–	–	0.0851	–	–
GTCAATCA	0.0807	–	0.169	0.0647	0.132	0.114	0.435	–	–	–	0.0668	0.0888
ACACGGCT	0.347	0.264	0.335	–	0.348	0.321	–	0.181	–	0.194	0.418	–
AATGGTCA	–	–	–	–	0.0734	–	0.434	–	0.0526	–	–	–
AAGTCTTC	0.0748	0.0685	–	–	0.123	0.0783	0.429	–	0.204	–	0.052	0.0771
AGTCAATC	–	0.0533	0.0868	0.0674	0.0908	–	0.468	0.0925	0.0768	0.0978	0.0741	0.122
AATGTCAA	0.155	0.19	–	0.0715	0.104	0.0638	0.404	–	–	0.13	–	–
CCACGGAA	0.326	0.211	0.244	0.123	0.343	0.316	–	0.219	0.117	0.149	0.427	0.107
CTAGTCAA	0.171	0.148	0.0883	–	0.166	0.08	0.474	–	–	–	0.0699	0.0822
AGAGGGAA	0.0527	0.0736	–	–	0.0709	0.0972	–	0.114	0.178	0.111	–	0.447
GGATTGAC	0.0598	–	–	0.12	0.094	–	0.459	0.0627	0.0579	0.0556	0.102	–
TACAGTCA	0.0559	0.107	0.131	–	0.167	0.0649	0.404	–	–	–	0.109	0.0899
TGGTCAAA	–	0.062	0.0538	–	0.118	–	0.491	0.0858	–	–	–	–
CATGGTCA	–	–	–	–	0.0588	–	0.443	–	–	–	–	–
ACACGGTA	0.265	0.21	0.443	0.202	0.227	0.123	–	0.437	–	0.234	0.286	–
TGACTAAA	–	–	–	0.111	0.0682	0.0902	0.42	–	0.0547	–	0.0691	–
GCACGGTA	0.189	0.134	0.408	–	0.124	0.122	–	0.375	–	0.102	0.2	–
AGTCAACT	–	0.0655	–	–	0.0667	0.0783	0.486	–	–	–	0.183	–
